The values that follow come from PubChem BioAssay (EPA / NIEHS).

Results filed as inconclusive are left out. Activity calls are given as the source filed them. Rule for the calls, unless noted: active = hit-call score of the fitted dose curve at least 0.9, where 1 is the maximum; inconclusive = response in the unintended direction; inactive = score below 0.9.

Assay [1] can be described thus: Tanguay_ZF_120hpf_ActivityScore_legacy: (Legacy) Oregon State University Tanguay Lab 120 Hour Post-fertilization zebrafish Assay Score for Activity (AID 2283742).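 For AC50: dechorionated Tropical 5D wild-type zebrafish embryos held singly per well; static exposure from 6 hpf until 120 hpf at 28 °C.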 The method, boiled down:
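In this whole-embryo screen, dechorionated zebrafish were exposed from 6 hpf until 120 hpf at 28C under a 0.64% DMSO vehicle. Developmental malformations and death were recorded by brightfield microscopy as binary endpoints.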

Assay [2] concerns the target Luciferin 4-monooxygenase (Photinus pyralis) (UniProt P08659). As to the kind of experiment: CCTE_Simmons_QuantiLum_inhib_2: CCTE's Firefly Luciferase Inhibition Assay, Simmons Lab (AID 2283767). The method, boiled down:
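Eight test concentrations, 5 nM up to 87.5 uM final, preincubated 30min at 37C in the dark with purified luciferase (0.5% DMSO final). Detection reagent (150uM D-luciferin, 147uM dATP, 75uM CoA, pH 7.8) injected per well before kinetic luminescence read; three replicates.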

Assay [3] in a line: ACEA_AR_agonist_AUC_viability: ACEA Biosciences xCELLigence Real-Time Cell Analysis on Androgen Receptor Agonism for Viability (AID 2283775).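 For AC50: viability read 80 hours after compound addition.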 In a few lines: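 22Rv1 cells; impedance growth kinetics; 8-pt 1:4 dilutions from 100 uM top final, ≤0.5% DMSO; n = 2; 80 h read; AUC viability, loss-of-signal vs DMSO.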
A short description of assay [4]: ACEA_AR_antagonist_AUC_viability: ACEA Biosciences xCELLigence Real-Time Cell Analysis on Androgen Receptor Antagonism for Viability (AID 2283776).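 Note: 22Rv1 human prostate cancer cells growing on impedance electrode plates; area under impedance growth curve at 80 h after dosing as viability; hits lower the growth signal relative to DMSO meaning cytotoxicity.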 In a few lines:
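22Rv1 prostate cells, continuous dosing up to 100 uM final (0.5% DMSO max), duplicate plates. Growth measured by impedance; AUC at 80 h, loss of signal vs DMSO.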

The nature of assay [5]: CEETOX_H295R_MTT_cell_viability: Viability Assessment in the CeeTox HT-H295R MTT Assay (AID 2283718; active = hit-call score of the fitted dose curve at least 0.9, where 1 is the maximum; inactive = score below 0.9;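 for AC50: curve fitted both ways so AC50 may mark viability loss or gain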). In a few lines:
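H295R cells prestimulated 48 h with 10 uM forskolin, then exposed 48 h to test chemical (0.1% DMSO final). Viability by MTT (0.5 mg/ml, 4 h, 37 C), absorbance 570/650 nm; percent change versus DMSO, bidirectional fit.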

Assay [6] has as its system chicken Androgen Receptor (AR), gene 422165. Put plainly: ATG_chAR_XSP1: Attagene TRANS-FACTORIAL Multi-Species (XSP1) HepG2 Assay for chicken Androgen Receptor (AR) (AID 2283768). In a few lines:
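Reporter mRNA read by RT-PCR with fluorescent labelling and capillary electrophoresis 24 h after chemical dosing of transiently transfected HepG2 cells. Chicken AR-Gal4 chimera, partially stimulated with 3 nM 6-alpha-fluorotestosterone; activity fitted upward relative to DMSO.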

For assay [7], the system named is zebrafish Androgen Receptor (AR), gene 100005148. Put plainly: ATG_zfAR_XSP1: Attagene TRANS-FACTORIAL Multi-Species (XSP1) HepG2 Assay for zebrafish Androgen Receptor (AR) (AID 2283771). In a few lines: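 Gain-of-signal versus DMSO was measured as reporter transcripts quantified by RT-PCR, fluorescent labelling and capillary electrophoresis after 24 h chemical exposure. The cells were HepG2 expressing a chimeric zebrafish AR-GAL4, co-stimulated with 3 nM 6-alpha-fluorotestosterone.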

Assay [8] addresses zebrafish Estrogen Receptor (ESR1), esr1 (gene 259252) (UniProt P57717). Put plainly: ATG_zfER1_XSP1: Attagene TRANS-FACTORIAL Multi-Species (XSP1) HepG2 Assay for zebrafish Estrogen Receptor (ESR1) (AID 2283772). In a few lines:
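Exogenous chimeric receptor-GAL4 activity is measured in transiently transfected human HepG2 liver cells after 24 h compound exposure. Reporter transcripts are detected by RT-PCR and fluorescent capillary electrophoresis, analysed for signal gain relative to DMSO.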

The test system of assay [9] is zebrafish Estrogen Receptor (ESR2B), gene 317733. Put plainly: ATG_zfER2b_XSP1: Attagene TRANS-FACTORIAL Multi-Species (XSP1) HepG2 Assay for zebrafish Estrogen Receptor (ESR2B) (AID 2283773). The method, boiled down: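 Human hepatoma HepG2, transiently transfected with multi-reporter units; exogenous zebrafish ESR2B-Gal4 activity measured. Exposure 24 h alongside 3 nM 6-alpha-fluorotestosterone to partly stimulate AR.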

Assay [10] relates to frog Estrogen Receptor (ESR2), gene 100174814. As to the kind of experiment: ATG_frER2_XSP1: Attagene TRANS-FACTORIAL Multi-Species (XSP1) HepG2 Assay for frog Estrogen Receptor (ESR2) (AID 2283774). The method, boiled down: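 Multiplexed TRANS-format reporter assay in human hepatoma HepG2: chimeric nuclear receptor-Gal4 activity reported as mRNA induction at 24 h, detected by fluorescent RT-PCR products on capillary electrophoresis and fitted upward from DMSO baseline.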

The nature of assay [11]: ArunA_CellTiter_hNC: Viability Assessment in the ArunA Biomedical's Oris Neural Crest (hNC) Cell Migration Assay (AID 2283752). In a few lines: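 After a 72 h chemical exposure, viability of hNC cells is read with CellTiter Aqueous One and fitted as signal loss relative to DMSO. Cells were seeded at 60,000/well on Matrigel and cultured 16 h at 37 C beforehand.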
A short description of assay [12]: ArunA_CellTiter_hNP: Viability Assessment in the ArunA Biomedical's Oris Neural Crest (hNC) Cell Migration Assay (AID 2283753). The method, boiled down: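 Viability read with CellTiter 96 Aqueous One after 72 h chemical exposure of human hNP1 neuroprogenitors, which were plated on Matrigel in LIF/bFGF medium 16 h beforehand. Endpoint fitted in positive direction relative to DMSO.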

Assay [13] is described as follows: ArunA_Migration_hNP: ArunA Biomedical's Oris Neuroprogenitor (hNP) Cell Migration Assay (AID 2283754). In a few lines:
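Readout is calcein-AM fluorescence (ex494/em517) of cells migrating into the detection zone, relative to DMSO. hNP1 cells (H9-derived) grown on Matrigel behind stoppers 16 h, then stoppers pulled and chemical applied 72 h; cytochalasin D as control.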

Assay [14] can be described thus: ArunA_NOG_NucleusCount: ArunA Biomedical's Neurite Outgrowth (NOG) Assay for Nucleus Count (AID 2283756). The method, boiled down:
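Viable neuron count, from Hoechst nuclei passing size and intensity gates, imaged at 20x on differentiated H9-derived human neurons. Exposure lasted 48 h from seeding; activity was scored relative to DMSO.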

Chain of Luciferin 4-monooxygenase (Photinus pyralis) (P08659 whole entry, looked up): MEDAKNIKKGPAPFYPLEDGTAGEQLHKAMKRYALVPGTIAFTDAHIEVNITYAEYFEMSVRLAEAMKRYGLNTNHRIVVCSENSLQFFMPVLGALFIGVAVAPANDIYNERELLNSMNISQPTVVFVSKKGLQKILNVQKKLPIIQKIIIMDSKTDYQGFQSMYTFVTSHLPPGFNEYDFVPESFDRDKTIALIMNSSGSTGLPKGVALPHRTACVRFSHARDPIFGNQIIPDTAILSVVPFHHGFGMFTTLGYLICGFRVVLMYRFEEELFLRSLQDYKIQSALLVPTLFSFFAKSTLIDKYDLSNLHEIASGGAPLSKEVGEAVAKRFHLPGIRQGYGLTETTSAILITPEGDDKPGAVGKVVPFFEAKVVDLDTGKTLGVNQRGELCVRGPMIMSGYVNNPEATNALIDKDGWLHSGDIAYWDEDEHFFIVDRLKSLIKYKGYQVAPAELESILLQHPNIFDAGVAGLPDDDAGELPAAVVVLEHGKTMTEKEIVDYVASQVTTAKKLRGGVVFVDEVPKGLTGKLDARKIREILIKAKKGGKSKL
Chain of zebrafish Estrogen Receptor (ESR1), esr1 (gene 259252) (P57717 whole entry, looked up, the tested form may be a part): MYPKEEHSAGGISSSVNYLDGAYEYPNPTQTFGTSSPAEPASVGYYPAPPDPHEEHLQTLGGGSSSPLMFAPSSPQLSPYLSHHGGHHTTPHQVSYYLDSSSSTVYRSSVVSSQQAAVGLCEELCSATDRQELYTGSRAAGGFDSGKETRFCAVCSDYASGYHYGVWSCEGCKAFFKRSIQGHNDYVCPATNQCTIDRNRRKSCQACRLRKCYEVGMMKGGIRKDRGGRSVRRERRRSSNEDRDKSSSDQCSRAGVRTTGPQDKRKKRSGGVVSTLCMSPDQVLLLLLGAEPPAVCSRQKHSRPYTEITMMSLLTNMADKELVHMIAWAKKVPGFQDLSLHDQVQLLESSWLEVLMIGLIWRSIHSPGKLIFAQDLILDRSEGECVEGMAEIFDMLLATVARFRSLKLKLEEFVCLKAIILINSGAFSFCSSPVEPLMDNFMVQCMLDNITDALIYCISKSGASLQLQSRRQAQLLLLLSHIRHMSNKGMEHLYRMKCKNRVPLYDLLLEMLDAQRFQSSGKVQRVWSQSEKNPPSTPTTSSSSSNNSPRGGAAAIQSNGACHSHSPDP

For `COP(N)(=O)SC` (stereo not given), the call in assay [1], in assay [2], in [3] and in assay [4] was inactive.

Take `CCOC(=O)C(Cl)Cc1cc(-n2nc(C)n(C(F)F)c2=O)c(F)cc1Cl` (stereo not given): the figures for the AC50 in assay [5] and in [1] were 0.0412 µM (active) and 2.02 µM (active), respectively. Besides, in [3], the molecule was classed as inactive.

As to `CC(Oc1ccc(Cl)cc1Cl)C(=O)O` (stereo not given), the outcome in assay [1], in [3] and in assay [4] was inactive.

As for `CC(C)Oc1cc(-n2nc(C(C)(C)C)oc2=O)c(Cl)cc1Cl`, the molecule was classed as inactive in assay [5], in [1], in [7] and in [8]. In addition, the AC50 was 18 µM (active) in assay [6]; 29.6 µM (active) in [9]; 33.5 µM (active) in [10]; 50 µM (active) in assay [3]; 50 µM (active) in [4].

Take `O=C(O)c1nc(Cl)ccc1Cl`: the outcome in assay [1], in [2], in assay [3] and in assay [4] was inactive.

As for `CNC(=O)ON=CC(C)(C)SC`, in assay [1], the AC50 is 0.00317 µM (active). For the same molecule, in assay [4], the molecule was classed as inactive.

Turning to `C=CCC1=C(C)[C@@H](OC(=O)[C@@H]2[C@@H](C=C(C)C)C2(C)C)CC1=O`, the call in assay [1], in [12], in assay [13], in assay [14] and in [2] was inactive. For the same molecule, the values for the AC50 in [11], in [3] and in assay [4] were 0.992 µM (active), 66.9 µM (active) and 61.3 µM (active), respectively.

For `Cc1c(F)c(F)c(COC(=O)C2C(/C=C(\Cl)C(F)(F)F)C2(C)C)c(F)c1F` (stereo not given), the molecule was called inactive in assay [5] and in [3]. The results for the AC50 in assay [1] and in assay [4] were 20.9 µM (active) and 30.6 µM (active), respectively.

For the molecule `Fc1ccc(Oc2ccnc3cc(Cl)cc(Cl)c23)cc1`, the molecule was classed as inactive in assay [1]. In addition, the values for the AC50 in assay [3] and in assay [4] were 76.3 µM (active) and 60 µM (active), respectively.

Consider `COC(=O)C(C)Oc1ccc(Oc2ccc(Cl)cc2Cl)cc1` (stereo not given), for which, in assay [1], the call was inactive. Further, the AC50 in [3] and in [4] was 50 µM (active) in each case.

As to `CS/C(C)=N/OC(=O)N(C)SN(C)C(=O)O/N=C(\C)SC`, in assay [1], the molecule was classed as inactive. Also, the results for the AC50 in assay [3] and in assay [4] were 79.6 µM (active) and 77.9 µM (active), respectively.

As to `CCCCNC(=O)OCC#CI`, the AC50 was 15.8 µM (active) in assay [1], 11.6 µM (active) in [3] and 13.9 µM (active) in assay [4]. Moreover, the result in assay [8] and in assay [9] was inactive.

For `CC1=C(C(=O)Nc2ccccc2)SCCO1`, the molecule was classed as inactive in assay [5], in assay [2] and in [4]. Further, in assay [1], the AC50 is 47.7 µM (active).

Take `Cc1cc(Cl)ccc1OCC(=O)O`: the molecule was called inactive in assay [5], in [1], in [3] and in [4].

For the molecule `C=CCC1=C(C)C(OC(=O)C2C(C=C(C)C)C2(C)C)CC1=O` (stereo not given), the values for the AC50 in [5], in [3] and in assay [4] were 9.99 µM (active), 52.5 µM (active) and 52.5 µM (active), respectively. The result in assay [1] and in assay [2] was inactive.

For the molecule `O=C(O)COc1nc(Cl)c(Cl)cc1Cl`, the molecule was classed as inactive in assay [1].

For the molecule `CNC(=S)S`, the molecule was classed as inactive in assay [5], in assay [1], in [2], in [3] and in assay [4].
